Shown are actives, neighbours in structure and some others; about 12% of the full set was active somewhere.
Cl transport mod: modulators of human KCC2 chloride dependent transport; B-score of Tl+ flux slope (higher = more flux/activation; lower = inhibition) at 10 µM; 2.2% of 190,000 active; Q9H2X9; KCC2 cells, thallium flux FluoZin-2 fluorescence; AID 1456;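 active = thallium flux slope and its plate-corrected score both differing from the plate sample mean at a set confidence after two filtering rounds, in either direction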;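 also: slope of fluorescence scaled to starting intensity during 10 to 20 s after thallium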
m-calpain inh: inhibitors of pig calpain II | inhibition, % at 16 µM | AID 1236 | 0.37% of 220,000 active | purified calpain II, fluorogenic peptide substrate, 30 min;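 active = inhibition above about 50%, limit read from the data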
ROMK primary: modulates human ROMK potassium channel activity. 2% of 130,000 active. Tet-inducible ROMK, thallium flux fluorescence; actives lie on both sides. AID 1918. P48048. B-score at 10 µM;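 active = signal ratio slope over the read window, or its plate-corrected B-score, at least 3 SD from the plate mean, either direction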;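 also: B-score of the F/F0 ratio slope over 7 to 12 s after thallium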
Target sequence (P48048 whole entry, looked up): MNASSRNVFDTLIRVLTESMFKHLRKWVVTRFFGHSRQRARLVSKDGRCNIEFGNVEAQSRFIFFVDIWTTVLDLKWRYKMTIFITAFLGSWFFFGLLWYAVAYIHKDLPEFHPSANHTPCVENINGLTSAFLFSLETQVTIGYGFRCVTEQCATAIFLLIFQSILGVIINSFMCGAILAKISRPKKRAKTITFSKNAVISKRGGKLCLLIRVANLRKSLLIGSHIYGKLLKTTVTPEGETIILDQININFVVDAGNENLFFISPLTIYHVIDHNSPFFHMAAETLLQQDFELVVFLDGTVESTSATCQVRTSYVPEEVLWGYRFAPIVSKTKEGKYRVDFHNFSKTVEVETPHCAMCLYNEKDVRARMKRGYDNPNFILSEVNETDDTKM
L major viab: inhibitors of Leishmania major promastigote growth. Leishmania major promastigotes, resazurin fluorescence viability. 9% of 200,000 active. inhibition, % at 10 µM; in the data active = inhibition above about 50%;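 also: promastigotes grown with compound for 44 hours at 28 °C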
WT yeast gro inh: growth inhibition of WT yeast, mitochondrial fusion screen; AID 1362; inhibition, % at 10 µM; 2.1% of 190,000 active; mitochondrial fusion phenotypic screen, WT strain; in the data active = inhibition above about 58%; tested in S. cerevisiae
KCC2 sec1: KCC2 (human) modulation, secondary assay | shares compounds with Cl transport mod | normalised thallium flux (F/F0 slope) at 10 µM | HEK293-KCC2, thallium flux, FluoZin2 fluorescence; stronger effect = higher value | 15% of 3,700 active | AID 1713;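 active = thallium flux slope above the same plate's solvent-only control mean plus 3 SD; inconclusive = the two replicate wells disagree; inactive = no significant difference from solvent-only control wells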
KCC2 bumet counter: bumetanide-insensitive thallium flux in KCC2 cells with ouabain, counter-screen; shares compounds with Cl transport mod; normalized thallium flux at 10 µM; 49% of 3,700 active; HEK293-KCC2 + bumetanide/ouabain, thallium flux FluoZin2; stronger effect = higher value;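 active = thallium entry rate above the same plate's blocked-transporter control wells by more than 3 SD; inconclusive = the two repeat wells disagree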;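 also: raw slope of fluorescence over initial fluorescence between 10 and 20 s after thallium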
KCC2 secondary2: confirmation of human KCC2 transport modulators. shares compounds with Cl transport mod. HEK293-KCC2, thallium flux FluoZin2 fluorescence; actives lie on both sides; F/F0 rise rate, 10–20 s post-thallium. normalized thallium flux at 10 µM. 23% of 3,700 active;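 active = thallium flux slope more than 3 SD above or below the plate's solvent-only control mean, mostly below; inconclusive = the two repeat wells disagreed; inactive = no significant shift from solvent-only controls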;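 also: raw slope with 0.1% DMSO as baseline and bumetanide as block control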
HEK293 Tl flux: acts in parental HEK cells, KCC2 counter-screen; shares compounds with Cl transport mod; HEK293 parental cells, thallium flux FluoZin2, ouabain; baseline-ratio fluorescence slope, 10–20 s after thallium; thallium flux rate (normalised fluorescence) at 10 µM; 46% of 3,700 active; AID 1716;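 active = thallium flux rate significantly above the same plate's solvent-only control wells, beyond their mean plus 3 SD; inconclusive = the two replicate wells gave conflicting results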
KCC2 retest ouab: KCC2 (human) modulation, ouabain retest | shares compounds with Cl transport mod | HEK293-KCC2, thallium flux FluoZin2 fluorescence; bidirectional: low = inhibitor, high = activator | raw Tl+ flux slope (below DMSO = inhibition, above = activation) at 10 µM | 48% of 3,700 active | AID 1717;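 active = thallium flux slope beyond 3 SD from same-plate DMSO control mean in most replicates, usually higher, sometimes lower; inconclusive = repeat tests gave conflicting results; inactive = no significant difference from controls in most replicates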;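 also: slope of initial-normalized fluorescence between seconds 10 and 20 after thallium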
HEK293 Tl flux2: parental HEK flux effect, counter-screen 2; shares compounds with Cl transport mod; HEK293 parental, thallium flux FluoZin-2 fluorescence slope; thallium flux slope at 10 µM; 33% of 3,700 active;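 active = thallium flux slope above the same plate's solvent-control mean plus 3 SD in both duplicate wells; inconclusive = duplicate wells that disagreed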;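 also: run without ouabain in cells lacking the KCC2 cotransporter; slope of fluorescence scaled to its starting value between 10 and 20 s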
Active calls of the source: *; i = inactive; ? = inconclusive; · = no result given.

SMILES	Cl transport mod	m-calpain inh	ROMK primary	L major viab	WT yeast gro inh	KCC2 sec1	KCC2 bumet counter	KCC2 secondary2	HEK293 Tl flux	KCC2 retest ouab	HEK293 Tl flux2
CCOC(=O)C1CCCN(C(=O)CCCn2nc(C)n3c(cc4sccc43)c2=O)C1 (centres undefined)	-4.2*	-8	·	-6	-4	0.009	0.0088*	0.033	0.007	0.021	0.011
Cc1ccccc1-n1c(SCC(=O)c2c(N)n(C)c(=O)n(C)c2=O)nc2sc3c(c2c1=O)CCCC3	0.14	-32	0.14	48	4	·	·	·	·	·	·
CCOC(=O)N1CCN(C(=O)CSc2nc(CC)nc3c2c(=O)n(C)c(=O)n3C)CC1	0.65	13	·	·	·	·	·	·	·	·	·
O=C(CSc1nnc(-c2cccs2)n1-c1cccc(Cl)c1)c1cccc2c1OCCO2	1.5	-10	0.85	8	19	·	·	·	·	·	·
O=C(O)/C=C/c1cn(Cc2ccccc2)nc1-c1ccc(Cl)cc1	-4.7*	-28	0.24	-2	-9	?	0.006	?	0.0062	0.012*	0.01
C=CCN1CCc2c(cc(O)c(O)c2Cl)C(c2ccccc2)C1 (centres undefined)	-3*	-19	·	·	·	0.0062	0.0053	0.029	0.0078	0.018	0.011
O=C(Nc1nccs1)c1ccc(S(=O)(=O)N2CCOCC2)cc1	-0.46	2	0.42	4	-13	·	·	·	·	·	·
CCN1CCC(NC(=O)Nc2cc(Cl)ccc2OC)CC1	0.33	-16	0.033	20	7	·	·	·	·	·	·
CC(C)Oc1ccc(/C(O)=C2/C(=O)C(=O)N(CCCN3CCOCC3)C2c2ccncc2)cc1 (centres undefined)	·	·	·	·	-5	·	·	·	·	·	·
Cc1nc(NCc2cccnc2)c2c3c(sc2n1)CC(C)CC3 (centres undefined)	59*	-22	0.37	7	-2	0.036*	0.16*	0.038*	0.097*	0.087*	0.034*
CCc1nnc(NC(=O)c2ccc(S(=O)(=O)N(CC(C)C)CC(C)C)cc2)o1	5.1*	24	·	96*	72*	0.012*	0.019*	0.03	0.01*	0.022*	0.0099
COC(=O)c1cn(CC(=O)NC2CCCCCC2)c2ccccc12	1.9	8	0.43	-1	-7	·	·	·	·	·	·
CC(C)c1onc(C(=O)N2CCOCC2)c1[N+](=O)[O-]	0.81	17	-0.87	9	6	·	·	·	·	·	·
Cc1ccc(COc2ccccc2-c2cc(C(=O)N/N=C/c3cccnc3)[nH]n2)cc1	-5.5*	9	·	·	·	0.0064	0.0055	?	?	0.012*	0.011
CC(=O)Nc1ccc(SC[C@H](CC(C)C)N2CCN(CCc3ccccc3)CCC2=O)cc1	-3.8*	30	·	·	·	0.0096	0.0057	0.033	0.0069	0.019	0.011
O=C1CC(Sc2ccc(Cl)cc2)C(=O)N1c1ccc2c(c1)OCCO2 (centres undefined)	-0.3	22	·	·	·	·	·	·	·	·	·
C/C(CC(C)C)=N\Nc1ccc(S(N)(=O)=O)cc1[N+](=O)[O-]	1.3	0	-1.1	6	11	·	·	·	·	·	·
COc1ccc(/C=C2\CCc3ccccc3C2=O)cc1CN1CCOCC1	-5*	-8	·	·	·	?	?	0.023*	0.0072	?	0.01
CC(=O)c1cc(-c2ccccc2)n(CC(=O)N2CCCC2)c1C	0.35	-18	0.055	-5	-10	·	·	·	·	·	·
CC(C)C(c1nnnn1Cc1cccs1)N1CCN(c2ccccc2)CC1 (centres undefined)	0.27	1	·	1	12	·	·	·	·	·	·
CC(C)(C)c1ccc(C(=O)/C=C2\NC(=O)CS2)cc1	31*	-1	0.11	2	2	0.0074	0.049*	0.05*	0.035*	0.043*	0.037*
O=C(NC1CCCc2ccccc21)C1CCN(S(=O)(=O)c2ccccc2)CC1 (centres undefined)	-0.53	31	-0.89	1	17	·	·	·	·	·	·
COc1ccccc1-c1nc(SCC(=O)N(C)c2ccccc2)c2c(=O)n(C)c(=O)n(C)c2n1	0.52	-114	0.57	0	1	·	·	·	·	·	·
C=CCn1c(=O)c2ccc(C(=O)NCc3ccccc3)cc2n(Cc2ccc(Cl)cc2)c1=O	-0.85	22	·	-2	2	·	·	·	·	·	·
C=C(C)COc1ccc(-c2[nH]ncc2-c2ccccc2OC)c(O)c1	·	1	0.47	28	4	·	·	·	·	·	·
SMILES	Cl transport mod	m-calpain inh	ROMK primary	L major viab	WT yeast gro inh	KCC2 sec1	KCC2 bumet counter	KCC2 secondary2	HEK293 Tl flux	KCC2 retest ouab	HEK293 Tl flux2
CNc1nc(SCc2ccccc2)nc(N2CCOCC2)n1	·	-8	·	41	33	·	·	·	·	·	·
CC1CCN(c2ncnc3ccccc23)CC1	-0.25	-6	·	31	-10	·	·	·	·	·	·
Cc1cc2c(c(=O)o1)C(CCC1CCCCC1)C(C#N)=C(N)O2 (centres undefined)	1.8	22	0.047	·	·	·	·	·	·	·	·
Cc1ccc(NC(=O)CSc2nccn2Cc2ccccc2)cc1C	-3.1*	-14	·	5	2	?	0.0042	0.029	0.0053*	0.02*	0.0092
CCCn1nnc(NC(=O)/C=C/c2ccc(C(C)C)cc2)n1	0.33	25	·	·	·	·	·	·	·	·	·
CCOC(=O)Cc1csc(NC(=S)NC(=O)c2cccc([N+](=O)[O-])c2)n1	9.6*	1	0.069	-6	-2	0.014*	0.034*	0.036	0.014*	0.034*	0.011
CCOC(=O)Cc1csc(NC(=S)NC(=O)c2cc(OC)cc(OC)c2)n1	26*	-13	-0.26	-3	-4	0.015*	0.034*	0.03	0.023*	0.065*	0.012*
Cc1nc(N)sc1C(=O)NN	-0.32	11	·	·	·	·	·	·	·	·	·
COc1ccc(-c2nnc(SCC(=O)N3CCc4ccccc4C3)o2)cc1	-3.5*	27	-0.82	-4	-1	?	0.0051	0.033	?	0.016*	0.011
Cc1ccccc1NCC(=O)N/N=C/c1ccc([N+](=O)[O-])cc1	-5.8*	18	-1.3	1	7	0.0075	0.0049	?	0.008	0.018	0.0099
O=C(NC(=S)Nc1ccc(N2CCN(C(=O)c3ccccc3)CC2)cc1)c1cccs1	3.4*	8	-0.2	92*	33	0.01	0.0097*	0.033	0.01*	0.02	0.012
O=c1[nH]c(-c2ccccn2)nc2sc(-c3ccccc3)cc12	4.4*	i	-0.03	100*	76*	0.0097	0.018*	0.032	0.033*	?	0.015*
C(=N\Nc1nc(-c2ccccn2)nc2ccccc12)/c1ccccc1	-0.31	-2	·	·	·	·	·	·	·	·	·
CC(C)CCNC(=O)C1CC(c2ccc(C(F)(F)F)cc2)=NO1 (centres undefined)	0.74	14	·	·	·	·	·	·	·	·	·
